KCNQ2 pot: potentiators of rat KCNQ2 potassium channel; O88943; CHO-K1 KCNQ2, FluxOR thallium flux fluorescence; stronger effect = higher value; B-score at 10 µM; 310,000 tested, 0.54% active; AID 2239;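 active = fluorescence ratio B-score at least 3 SD of library B-scores, with initial fluorescence B-score within 3 of them, cut at about 5.3 in these data; same plate scores as AID 2156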;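 also: B-score of peak minus minimum over baseline fluorescence ratio after K+ and Tl+ stimulus; positive B-score means potentiation of KCNQ2 with more thallium influx and brighter signal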
KCNQ2 block: KCNQ2 (rat) channel inhibition | B-score at 10 µM | CHO-K1 KCNQ2, FluxOR thallium flux, 20 min; stronger effect = lower value | 310,000 tested, 1.1% active | O88943;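 active = fluorescence ratio B-score at most minus 3 library SDs, with starting brightness B-score within 2 library SDs, cut at about -5.5 in these data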
KCNQ2 inh conf: confirmation of rat KCNQ2 potassium channel inhibitors; shares compounds with KCNQ2 block; KCNQ2-expressing cells, thallium flux, inhibition; stronger effect = lower value; activity change, negative = inhibition, % at 10 µM; 1,000 tested, 57% active; AID 493025;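 also: 0% = vehicle wells and values are ratio percent relative to vehicle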
KCNQ1 spec: human KCNQ1 activity in KCNQ2 inhibitor specificity screen | shares compounds with KCNQ2 block | KCNQ1-expressing cells, FluxOR thallium flux fluorescence; stronger effect = lower value | activity change, negative = inhibition, % at 10 µM | 1,000 tested, 15% active | AID 493026;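 active = activity change at least 3 SD of negative controls below their mean in both duplicate wells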;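 also: CHO cells stably transfected with KCNQ1 and depolarized by potassium stimulus; peak minus minimum fluorescence over baseline after thallium addition; 0% = vehicle negative control and -100% = blank without thallium stimulus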
CHO parental ctr: activity in parental CHO cells lacking KCNQ2; shares compounds with KCNQ2 block; thallium flux counter-screen; stronger effect = lower value; activity change, % at 10 µM; 1,000 tested, 14% active;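 also: 0% = vehicle negative controls with stimulus buffer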
KCNQ2 inh confirm: rat KCNQ2 inhibition confirmed by electrophysiology; shares compounds with KCNQ2 block; KCNQ2-expressing cells, automated patch clamp current; calls only at 10 µM; 550 tested, 49% active
An asterisk follows results filed as active. Only some compounds are listed: those with a hit (about 1.6% of all), similar ones and a draw of the others. Unless noted, no rule for the calls is given here.

`Cc1nc(Nc2ccc3c(c2)OCCO3)c2oc3ccccc3c2n1` gave KCNQ2 pot -8.1, KCNQ2 block -8.1*, KCNQ2 inh conf -32%*, KCNQ1 spec -28%*, CHO parental ctr inactive and KCNQ2 inh confirm inactive.
For CC1=NNC(=O)C1CCC(=O)N/N=C/C=C/c1ccccc1 (configuration not stated) the results were KCNQ2 pot 0.85 and KCNQ2 block inactive.
Screening O=C(NCCn1cc(SCc2ccccc2)c2ccccc21)c1ccccc1F returned KCNQ2 pot -8.2, KCNQ2 block -8.2*, KCNQ2 inh conf inactive, KCNQ1 spec inactive and CHO parental ctr inactive.
`CC1CCN(C(=O)CSc2nc3ccccc3c(=O)n2Cc2ccc3c(c2)OCO3)CC1` gave KCNQ2 pot -7.3, KCNQ2 block -7.3*, KCNQ2 inh conf inactive, KCNQ1 spec inactive and CHO parental ctr inactive.
`COc1cc2cc(C(c3nnnn3Cc3ccc(F)cc3)N3CCCCCC3)c(=O)[nH]c2cc1OC` (configuration not stated) gave KCNQ2 pot -7.7, KCNQ2 block -7.7*, KCNQ2 inh conf -28%*, KCNQ1 spec inactive, CHO parental ctr inactive and KCNQ2 inh confirm active.
COc1ccccc1Nc1nc(N)nc(CN2CCN(Cc3ccccc3)CC2)n1 was read as KCNQ2 pot -9.9, KCNQ2 block -9.9*, KCNQ2 inh conf -18%*, KCNQ1 spec inactive, CHO parental ctr inactive and KCNQ2 inh confirm inactive.
N#Cc1ccc(-c2nc3ccccc3c(=O)n2O)cc1 was read as KCNQ2 pot 0.63 and KCNQ2 block inactive.
`CCOC(=O)N1CCN(CC(O)COc2ccc3c(c2)CCC3)CC1` (configuration not stated) gave KCNQ2 pot 0.11 and KCNQ2 block inactive.
O=C(NCc1cccs1)C12CC3CC(CC(C3)C1)C2 was read as KCNQ2 pot 0.94 and KCNQ2 block inactive.
CCOC(=O)CNC(=O)C12CC3CC(CC(C3)C1)C2 was read as KCNQ2 pot 0.43 and KCNQ2 block inactive.
Screening CC(=O)Nc1ccc(OS(=O)(=O)c2c(C)cc(C)cc2C)cc1 returned KCNQ2 block inactive.
For Cc1ccc(-c2cc(C(=O)O)c3cc(Br)ccc3n2)o1 the results were KCNQ2 pot 1.7 and KCNQ2 block inactive.
Screening Cc1cc(C)c(NC(=O)/C=C\C(=O)O)c(Cl)c1 returned KCNQ2 block inactive.
CCOC(=O)CC(=O)NC(C)(C)CCCCC(C)(C)NC(=O)CC(=O)OCC was read as KCNQ2 pot 1.4 and KCNQ2 block inactive.
N#C/C(=C\C=C\c1ccccc1)C(=O)Nc1ccccc1 was read as KCNQ2 pot -7.4, KCNQ2 block -7.4*, KCNQ2 inh conf inactive, KCNQ1 spec inactive and CHO parental ctr inactive.
`CN(C)c1nc(NCc2ccccc2)nc(N/N=C/c2ccc(Cl)cc2Cl)n1` gave KCNQ2 pot -8.8, KCNQ2 block -8.8*, KCNQ2 inh conf inactive, KCNQ1 spec inactive and CHO parental ctr inactive.
CCc1ccc(NC(=O)COc2ccc(F)cc2C(=O)c2cnn(-c3ccccc3)c2)cc1 was read as KCNQ2 block inactive.
Screening COc1ccc(Cl)cc1NC(=O)CN(C1CCCCC1)S(C)(=O)=O returned KCNQ2 pot -5.9 and KCNQ2 block -5.9*.
For O=C(C1CC1)N1N=C(C2CCCCC2)CC1(O)C(F)(F)F (configuration not stated) the results were KCNQ2 block inactive.
For Cc1cccc(-c2nc(CN3CCCC(C(=O)NC4CCCCCC4)C3)c(C)o2)c1 (configuration not stated) the results were KCNQ2 pot -9.7, KCNQ2 block -9.7*, KCNQ2 inh conf -28%*, KCNQ1 spec inactive, CHO parental ctr inactive and KCNQ2 inh confirm active.
Screening CN(Cc1c(C(=O)N2CCc3ccccc3C2)nc2ccc(Cl)cn12)C(C1CC1)C1CC1 returned KCNQ2 pot -7.9, KCNQ2 block -7.9*, KCNQ2 inh conf -24%*, KCNQ1 spec inactive, CHO parental ctr inactive and KCNQ2 inh confirm active.
`O=C(NNC(=S)NC(=O)c1ccc(Br)cc1)c1ccc([N+](=O)[O-])cc1` gave KCNQ2 pot 0.06 and KCNQ2 block inactive.
Screening CN(Cc1ccccc1)CC(O)COc1ccc(CNCc2cccnc2)cc1 (configuration not stated) returned KCNQ2 block inactive.
O=S(=O)(c1ccccc1)N(CC1CO1)c1cccc2ccccc12 (configuration not stated) was read as KCNQ2 pot 1.1 and KCNQ2 block inactive.
Screening COc1cccc(-n2c(SCC(=O)Nc3nc4ccccc4s3)nc3ccccc3c2=O)c1 returned KCNQ2 pot -7, KCNQ2 block -7*, KCNQ2 inh conf inactive, KCNQ1 spec inactive and CHO parental ctr inactive.
`COC(=O)c1c(NC(NC(C)=O)C(Cl)(Cl)Cl)sc2c1CCCC2` (configuration not stated) gave KCNQ2 block inactive.
COc1cc2cc(C(c3nnnn3C3CCCC3)N(C)C3CCCCC3)c(=O)[nH]c2cc1OC (configuration not stated) was read as KCNQ2 pot -9, KCNQ2 block -9*, KCNQ2 inh conf -36%*, KCNQ1 spec inactive, CHO parental ctr inactive and KCNQ2 inh confirm active.
CC(C)(C)N1CC23CCC(C[C@@H]2C1=O)O3 (some centres not stated) was read as KCNQ2 pot 0.36 and KCNQ2 block inactive.
CSc1cccc(NC(=O)c2nnn(CC(=O)Nc3cc(C)cc(C)c3)c2N)c1 was read as KCNQ2 block inactive.
`FC(F)(F)c1cccc(CNC2c3ccccc3-c3ccccc32)c1` gave KCNQ2 block inactive.
For O=c1[nH]c(SCc2cccc(Cl)c2)nc2[nH]ncc12 the results were KCNQ2 pot 0.66 and KCNQ2 block inactive.
For Cc1c(Cl)cccc1NC(=O)CSc1ncnc2c1cnn2CCO the results were KCNQ2 pot 0.4 and KCNQ2 block inactive.
For CCn1c(CCNC(=O)c2ccc(C)cc2)nnc1SCc1ccc(Cl)c(Cl)c1 the results were KCNQ2 block inactive.
`CCc1ccc(OC(C)C(=O)Nc2ccc(S(=O)(=O)Nc3nccs3)cc2)cc1` (configuration not stated) gave KCNQ2 pot 0.72 and KCNQ2 block inactive.
For CCOc1ccc2c(c1)-c1c(ssc1=S)C(C)(C)N2C(=O)c1ccco1 the results were KCNQ2 pot -8.8, KCNQ2 block -8.8*, KCNQ2 inh conf inactive, KCNQ1 spec inactive and CHO parental ctr inactive.
COc1ccc(NC(=O)CSc2ccc(-c3cccnc3)nn2)c(OC)c1 was read as KCNQ2 pot 0.85 and KCNQ2 block inactive.
For COc1ccccc1CNC(=O)C(CC(C)C)NC(=O)C1CCC(C)CC1 (configuration not stated) the results were KCNQ2 pot -8.2, KCNQ2 block -8.2*, KCNQ2 inh conf -28%*, KCNQ1 spec inactive, CHO parental ctr inactive and KCNQ2 inh confirm active.
Cc1cc(Oc2ccccc2)nc(SCC(=O)Nc2ccccc2)n1 was read as KCNQ2 block inactive.
For CC(=O)c1cccc(OCC(O)CNCCc2ccc(Cl)cc2)c1 (configuration not stated) the results were KCNQ2 pot 0.27 and KCNQ2 block inactive.
For Cc1cccc(CS(=O)(=O)c2ncc(Cl)c(C(=O)NCc3ccccc3)n2)c1 the results were KCNQ2 block inactive.

High-throughput results deposited in PubChem by Johns Hopkins Ion Channel Center.
